32 compounds from PubChem BioAssay (NCI) can be followed below.

This is part of a sample that, as a whole, favours compounds with a hit. Of some 83,000 tested, about 20% had one in any assay.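 Treatment: one concentration, 48 hours, 96-well format. Scoring: percent growth, with anything below 10 considered active.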 Active and inactive are the calls of the source.

The first assay relates to OVCAR-3 ovarian. Kind of assay: NCI-60 one-dose screen, 48 h (100 = growth as untreated, 0 = no growth, -100 = all killed). The settings on record: 10 µM unless noted.
On to `Cc1ccc(/C=C(\C#N)C(=O)Nc2ncc(Cc3cc(Cl)ccc3Cl)s2)o1`, for which the growth was 75.4% (inactive).

In the case of `C[C@@H]1CC[C@@]2(OC1)O[C@H]1C[C@H]3[C@@H]4CC=C5C[C@@H](O[C@@H]6O[C@H](CO)[C@@H](O[C@@H]7O[C@@H](CO)[C@H](O)[C@H]7O)[C@H](O)[C@H]6O[C@@H]6O[C@@H](C)[C@H](O)[C@@H](O)[C@H]6O)CC[C@]5(C)[C@H]4CC[C@]3(C)[C@H]1[C@@H]2C`, the growth is -90.2% (active).

`CCOC(=O)c1cn2ncnc(Oc3ccc(NC(=O)NC4CC4)c(F)c3)c2c1C`: the growth is 113% (inactive).

Another assay deals with HS 578T breast. The assay is described as above. Particulars: 10 µM unless noted.
For the compound `CC1(C)CC[C@]2(C(=O)N3CCOCC3)CC[C@]3(C)C(=CC[C@@H]4[C@@]5(C)C/C(=C/c6ccncc6)C(=O)C(C)(C)[C@@H]5CC[C@]43C)[C@@H]2C1`, the growth is 27.5% (inactive).

As for `O=C(Nc1cccnc1Nc1ccc(Cl)cc1)c1cn(Cc2ccc(F)cc2)nn1`, the growth is 93.2% (inactive).

Take `C=C1C(=O)O[C@H]2[C@H]1CC/C(CNC(=O)c1cc3ccccc3[nH]1)=C\CC[C@@]1(C)O[C@@H]21`: the growth is 42.7% (inactive).

Turning to `C=CCN=C(N)SCCCCCCSC(N)=NCC=C`, the growth is 92.2% (inactive).

Take `CNC(=O)c1c(NC(=O)c2ccc(C(C)(C)C)cc2)sc2c(CN(C)C)c(O)ccc12`: the growth is 54.7% (inactive).

In the case of `COc1ccc(C/C(C)=C(\c2ccc(O)cc2)c2ccc(OCCN3CCCC3)cc2)cc1`, the growth was 101% (inactive).

For the compound `S=c1ssnc1-c1cccs1`, the growth is 46.6% (inactive).

`COc1cc(/C=C/c2cc(/C=C/c3ccc(O)c(OC)c3)n(C(=O)Nc3ccc(F)cc3)n2)ccc1O`: the growth is 20% (inactive).

With `COc1cc2c3c(n(CCCCNCCCn4c5c(c6cc(OC)c(OC)cc6c4=O)C(=O)c4cc6c(cc4-5)OCO6)c(=O)c2cc1OC)-c1cc2c(cc1C3=O)OCO2`, the growth is 104% (inactive).

For `COc1cc(-c2cc(-c3ccc(Nc4ncnc5cc(Cl)ccc45)cc3)nc(N3CCN(C)CC3)n2)cc(OC)c1OC`, the growth was 73.2% (inactive).

Turning to `COc1cc(C(=O)/C=C/c2ccc(N3CCN(C)CC3)cc2)cc(OC)c1OC`, the growth is 94.3% (inactive).

As to `Cc1ccc2[nH]c(=O)c3c(c2c1)OC(N)=C(C#N)C31C(=O)c2cccc3cccc1c23` (configuration not stated), the growth is 93.9% (inactive).

`Cn1c(=O)c2c(nc(NC3=NS(=O)(=O)c4ccccc43)n2Cc2ccccc2)n(C)c1=O`: the growth was 96.5% (inactive).

For the compound `COc1ccc(C/C(C)=C(/c2ccc(OCCN3CCCCCC3)cc2)c2ccc(OC(=O)NCc3ccccc3)cc2)cc1`, the growth was 75% (inactive).

Consider `Cn1cc(-c2csc(-c3cn(C(=O)OC(C)(C)C)c4ccccc34)n2)c2ccnc(Cl)c21`, for which the growth was 66.1% (inactive).

As to `CCN(C(=O)N1CCN(c2cc3c(cc2F)c(=O)c(C(=O)O)cn3C2CC2)CC1)c1nc(-c2ccc(C)cc2)cs1`, the growth was 18.3% (inactive).

As to `COC(=O)c1nc(-c2ccccc2)oc1S(=O)(=O)N1CCC(C(N)=O)CC1`, the growth was 86.7% (inactive).

For `CCCCSCC(=O)c1ccccc1`, the growth is 110% (inactive).

With `Cc1ccc(Nc2nc(-c3ccc(F)cc3)c(C#N)c(=O)n2C)cc1`, the growth is 44.8% (inactive).

As to `COc1cccc(OC)c1Oc1c(-c2nc3ccccc3s2)c(C)nn1-c1ccccc1`, the growth was 78.3% (inactive).

Consider `Cc1ccccc1CNc1c2ccccc2nc2ccccc12`, for which the growth is 35.7% (inactive).

For the compound `COc1ccc2nc3ccccc3c(NCc3ccc(F)cc3)c2c1`, the growth was 26.1% (inactive).

In the case of `O=C1NC(=O)c2c1c1c3ccccc3[nH]c1c1oc3cc(Br)ccc3c21`, the growth is 77.3% (inactive).

`COc1ccc(-c2nnc(SCC(=O)Nc3ccc(/C(C)=N\O)cc3)n2-c2ccccc2)cc1OC`: the growth was 42.8% (inactive).

In the case of `CC1=CCC[C@@H]2C1(C)CC[C@H](C)[C@@]2(C)CC1=CC(=O)C(SC(C)(C)C)=CC1=O` (some centres not stated), the growth was 85% (inactive).

For the compound `CCn1cc(CNc2ccc(C(=O)Nc3cc4cc(OC)c(OC)cc4c(C)n3)cc2)c(C)n1`, the growth is 82.7% (inactive).

As to `CCCCN1C(=O)/C(=c2\sc3n(c2=O)NC2C(N=3)N(CC)C(=O)N2CC)c2ccccc21` (configuration not stated), the growth is 40.2% (inactive).

For `NC(=O)c1c(NC(=O)c2ccc(Cl)cc2)sc2c1CCC(=O)C2`, the growth was 64% (inactive).

On to `CC1(C)CC[C@]2(C(=O)O)CC[C@]3(C)C(=CC[C@@H]4[C@@]5(C)C[C@@H](Cc6cn([C@@H]7O[C@H](CO)[C@@H](O)[C@H](O)[C@H]7O)nn6)[C@H](O)C(C)(C)[C@@H]5CC[C@]43C)[C@@H]2C1`, for which the growth was 96.8% (inactive).
